Among the data in paper PMC3218832 are binding signal values, retold here.

Targets include RELARELA (p65 homodimer) (Homo sapiens, UniProt Q04206 1-307); p50p50 homodimer (Homo sapiens, UniProt P19838 7-356); RELB subunit;p50 subunit (Homo sapiens;Homo sapiens, UniProt Q01201;P19838 120-401;7-356).
What all share (test): protein binding microarray; high values mean tight binding
Conditions in all cases: dsDNA, one strand shown

Another experiment addresses T1, p52p52 homodimer (Homo sapiens, UniProt Q00653 4-332).
T1 sequence: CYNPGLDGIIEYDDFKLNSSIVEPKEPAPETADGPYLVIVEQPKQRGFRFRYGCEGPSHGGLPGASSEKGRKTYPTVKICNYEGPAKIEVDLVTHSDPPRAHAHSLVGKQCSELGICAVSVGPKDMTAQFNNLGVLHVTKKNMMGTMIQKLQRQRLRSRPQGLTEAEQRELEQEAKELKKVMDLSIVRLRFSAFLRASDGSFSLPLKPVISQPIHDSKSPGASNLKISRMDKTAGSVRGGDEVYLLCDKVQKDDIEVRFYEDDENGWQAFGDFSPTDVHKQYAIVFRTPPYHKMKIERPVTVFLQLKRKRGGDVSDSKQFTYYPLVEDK

Experiment [1] concerns the target RELA (p65) subunit of heterodimer;p50 subunit (Homo sapiens;Homo sapiens, UniProt Q04206;P19838 1-307;7-356).
Experiment [2] concerns the target RELA (p65) subunit of heterodimer;p52 subunit (Homo sapiens;Homo sapiens, UniProt Q04206;Q00653 1-307;4-332).
A further experiment has as its target T2, RELB subunit;p52 subunit (Homo sapiens;Homo sapiens, UniProt Q01201;Q00653 120-401;4-332).
T2 sequence 1: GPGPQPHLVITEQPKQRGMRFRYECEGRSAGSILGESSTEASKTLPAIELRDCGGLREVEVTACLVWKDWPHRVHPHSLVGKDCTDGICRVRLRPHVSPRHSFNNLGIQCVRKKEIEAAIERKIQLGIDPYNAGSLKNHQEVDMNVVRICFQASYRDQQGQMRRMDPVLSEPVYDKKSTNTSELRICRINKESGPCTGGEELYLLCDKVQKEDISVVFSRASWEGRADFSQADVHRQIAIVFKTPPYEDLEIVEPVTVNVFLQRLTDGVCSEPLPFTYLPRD
T2 sequence 2: T1 sequence

In experiment [3] the target is C-Rel subunit;p50 subunit (Homo sapiens;Homo sapiens, UniProt Q04864;P19838 1-285;7-356).
In experiment [4] the target is T3, C-Rel subunit;p52 subunit (Homo sapiens;Homo sapiens, UniProt Q04864;Q00653 1-285;4-332).
T3 sequence 1: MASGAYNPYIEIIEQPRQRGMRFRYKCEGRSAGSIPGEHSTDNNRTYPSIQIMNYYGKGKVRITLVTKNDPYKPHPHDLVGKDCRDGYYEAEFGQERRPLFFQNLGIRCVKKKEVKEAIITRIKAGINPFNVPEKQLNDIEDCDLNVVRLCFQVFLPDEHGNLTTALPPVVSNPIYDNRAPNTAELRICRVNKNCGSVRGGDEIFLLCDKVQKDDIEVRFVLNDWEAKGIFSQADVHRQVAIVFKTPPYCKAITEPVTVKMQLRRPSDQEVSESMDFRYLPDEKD
T3 sequence 2: T1 sequence

RELA (p65) subunit of heterodimer;p50 subunit, sequence (Q04206 1-307, chain 1 of 2): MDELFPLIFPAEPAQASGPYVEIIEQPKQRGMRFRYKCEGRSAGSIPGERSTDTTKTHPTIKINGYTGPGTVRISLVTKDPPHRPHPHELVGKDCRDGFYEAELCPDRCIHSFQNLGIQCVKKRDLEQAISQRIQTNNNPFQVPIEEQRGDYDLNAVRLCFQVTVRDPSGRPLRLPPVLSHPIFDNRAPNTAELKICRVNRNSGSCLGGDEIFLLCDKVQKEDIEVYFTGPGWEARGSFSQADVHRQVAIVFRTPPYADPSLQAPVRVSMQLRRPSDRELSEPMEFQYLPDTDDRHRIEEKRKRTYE
RELA (p65) subunit of heterodimer;p50 subunit, sequence (P19838 7-356, chain 2 of 2): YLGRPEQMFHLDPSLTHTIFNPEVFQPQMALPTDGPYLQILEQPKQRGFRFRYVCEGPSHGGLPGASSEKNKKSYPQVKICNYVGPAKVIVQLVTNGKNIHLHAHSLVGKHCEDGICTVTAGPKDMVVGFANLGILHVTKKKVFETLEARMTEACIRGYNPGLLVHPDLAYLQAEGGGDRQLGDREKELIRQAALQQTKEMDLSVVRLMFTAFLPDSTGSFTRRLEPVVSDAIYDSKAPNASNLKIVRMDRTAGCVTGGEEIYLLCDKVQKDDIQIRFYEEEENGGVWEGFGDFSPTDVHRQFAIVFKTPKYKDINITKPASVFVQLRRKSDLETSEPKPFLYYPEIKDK
RELARELA (p65 homodimer), sequence (Q04206 1-307): as the sequence (Q04206 1-307, chain 1 of 2) above
p50p50 homodimer, sequence (P19838 7-356): as the sequence (P19838 7-356, chain 2 of 2) above

As for AAGAGGCTCCC, the binding signal was -0.428 z-score with RELARELA (p65 homodimer); -1.01 z-score in the experiment with p50p50 homodimer; -0.505 z-score in the experiment with p52p52 homodimer; -0.958 z-score in [1]; -0.845 z-score in experiment [2]; -0.665 z-score with RELB subunit;p50 subunit. The figures for the binding signal (with RELB subunit;p52 subunit; in experiment [3]; in experiment [4]) were -0.714 z-score, -1.12 z-score and -0.72 z-score, respectively.
As for AAGTGTGTCCT, the binding signal was -0.0699 z-score in the experiment with RELARELA (p65 homodimer); -1.1 z-score with p50p50 homodimer; -0.57 z-score with p52p52 homodimer; -0.888 z-score in experiment [1]; -0.62 z-score in experiment [2]; -0.808 z-score with RELB subunit;p50 subunit. In addition, the binding signal in the experiment with RELB subunit;p52 subunit is -0.709 z-score; in [3], -0.908 z-score; in experiment [4], -0.763 z-score.
As for CGGGGTCTCCT, the binding signal with RELARELA (p65 homodimer) was -0.0145 z-score; with p50p50 homodimer it was 0.0717 z-score; in the experiment with p52p52 homodimer, 0.00961 z-score; in experiment [1], -0.308 z-score; in [2] it was -0.191 z-score; with RELB subunit;p50 subunit, -0.332 z-score. Also, the binding signal is -0.207 z-score in the experiment with RELB subunit;p52 subunit, -0.336 z-score in experiment [3] and 0.0688 z-score in experiment [4].
Consider GAAGGCGTCCC, for which the binding signal with RELARELA (p65 homodimer) was -0.376 z-score; with p50p50 homodimer, -0.0302 z-score; with p52p52 homodimer, -0.0163 z-score; in [1], -0.134 z-score; in experiment [2], -0.134 z-score; with RELB subunit;p50 subunit, 0.147 z-score. Also, the binding signal with RELB subunit;p52 subunit is 0.216 z-score; in experiment [3], -0.0533 z-score; in [4], -0.265 z-score.
For the sequence AGAGGTGTCCT, the binding signal is -0.184 z-score in the experiment with RELARELA (p65 homodimer); -1.69 z-score with p50p50 homodimer; -0.541 z-score with p52p52 homodimer; -0.927 z-score in experiment [1]; -0.707 z-score in [2]; -0.854 z-score in the experiment with RELB subunit;p50 subunit. Also, the figures for the binding signal (with RELB subunit;p52 subunit; in experiment [3]; in experiment [4]) were -0.664 z-score, -1.22 z-score and -0.658 z-score, respectively.
Turning to AGAGATGCCCT, the binding signal was -0.748 z-score in the experiment with RELARELA (p65 homodimer); -1.63 z-score with p50p50 homodimer; -0.655 z-score in the experiment with p52p52 homodimer; -0.706 z-score in [1]; -0.889 z-score in [2]; -1.04 z-score in the experiment with RELB subunit;p50 subunit. The binding signal with RELB subunit;p52 subunit was -0.94 z-score; in experiment [3], -0.882 z-score; in experiment [4], -0.704 z-score.
For the sequence GGATTCCCCCT, the binding signal with RELARELA (p65 homodimer) stood at 2.01 z-score; with p50p50 homodimer, 1.46 z-score; with p52p52 homodimer, 2.93 z-score; in experiment [1], 2.64 z-score; in experiment [2] it was 2.73 z-score; in the experiment with RELB subunit;p50 subunit it was 2.83 z-score. Also, the binding signal with RELB subunit;p52 subunit turned out to be 2.57 z-score; in [3], 2.03 z-score; in [4] it was 2.78 z-score.
With AAAGGTCCCCT, the binding signal with RELARELA (p65 homodimer) is -0.0302 z-score; in the experiment with p50p50 homodimer, 1.09 z-score; with p52p52 homodimer it was 0.848 z-score; in [1] it was 0.65 z-score; in experiment [2] it was 0.742 z-score; in the experiment with RELB subunit;p50 subunit it was 1.05 z-score. For the same sequence, the binding signal in the experiment with RELB subunit;p52 subunit came out at 0.989 z-score; in experiment [3], 0.669 z-score; in experiment [4], 0.512 z-score.
On to AGATTGACCCT, for which the binding signal is -0.149 z-score with RELARELA (p65 homodimer); -0.594 z-score with p50p50 homodimer; -0.42 z-score in the experiment with p52p52 homodimer; -0.583 z-score in experiment [1]; -0.704 z-score in experiment [2]; -0.635 z-score with RELB subunit;p50 subunit. Further, the results for the binding signal (in the experiment with RELB subunit;p52 subunit; in experiment [3]; in experiment [4]) were -0.605 z-score, -0.895 z-score and -0.787 z-score, respectively.
With CAGGGATCCCC, the binding signal turned out to be 0.967 z-score with RELARELA (p65 homodimer); 0.94 z-score with p50p50 homodimer; 0.898 z-score with p52p52 homodimer; 1.56 z-score in [1]; 1.23 z-score in experiment [2]; 1.11 z-score in the experiment with RELB subunit;p50 subunit. In addition, the results for the binding signal (with RELB subunit;p52 subunit; in experiment [3]; in experiment [4]) were 1.1 z-score, 1.1 z-score and 1.31 z-score, respectively.
As for GGGATAGTCCC, the binding signal with RELARELA (p65 homodimer) came to 2.07 z-score; with p50p50 homodimer, 0.707 z-score; with p52p52 homodimer, 2.94 z-score; in experiment [1], 1.82 z-score; in experiment [2], 2.15 z-score; with RELB subunit;p50 subunit it was 1.87 z-score. Besides, the results for the binding signal (with RELB subunit;p52 subunit; in experiment [3]; in experiment [4]) were 1.6 z-score, 1.32 z-score and 1.96 z-score, respectively.
Turning to GGGTTTGCCCT, the binding signal is 1.25 z-score with RELARELA (p65 homodimer); -0.184 z-score with p50p50 homodimer; 0.265 z-score with p52p52 homodimer; 0.277 z-score in experiment [1]; 0.423 z-score in [2]; -0.518 z-score in the experiment with RELB subunit;p50 subunit. In addition, the results for the binding signal (in the experiment with RELB subunit;p52 subunit; in experiment [3]; in experiment [4]) were -0.154 z-score, 0.409 z-score and 0.225 z-score, respectively.
As for CGATTAATCCC, the binding signal in the experiment with RELARELA (p65 homodimer) was 0.0967 z-score; in the experiment with p50p50 homodimer, -0.315 z-score; in the experiment with p52p52 homodimer, -0.0861 z-score; in experiment [1], -0.0553 z-score; in experiment [2], -0.137 z-score; with RELB subunit;p50 subunit it was 0.0473 z-score. Moreover, the binding signal is -0.161 z-score with RELB subunit;p52 subunit, -0.0218 z-score in [3] and -0.299 z-score in experiment [4].
Take GAAGGTCTCCT: the binding signal in the experiment with RELARELA (p65 homodimer) is -0.533 z-score; in the experiment with p50p50 homodimer, -2.58 z-score; in the experiment with p52p52 homodimer it was -0.69 z-score; in experiment [1] it was -0.982 z-score; in [2], -0.897 z-score; in the experiment with RELB subunit;p50 subunit, -1.22 z-score. Moreover, the binding signal with RELB subunit;p52 subunit is -1.02 z-score; in experiment [3], -1.58 z-score; in experiment [4], -0.76 z-score.
Take GAGGTTATCCT: the binding signal is -0.457 z-score with RELARELA (p65 homodimer); -0.539 z-score in the experiment with p50p50 homodimer; -0.329 z-score with p52p52 homodimer; -0.899 z-score in [1]; -0.657 z-score in [2]; -0.734 z-score with RELB subunit;p50 subunit. Also, the binding signal in the experiment with RELB subunit;p52 subunit was -0.759 z-score; in [3], -1.3 z-score; in experiment [4] it was -0.681 z-score.
